Where “and” joins values, the source holds several entries; their conditions need not be identical. Equal values may be shown once. Records with an inconclusive call do not appear. Some structures have more than one record in an assay (separate samples or runs), and their calls can disagree. Calls of active or inactive are those of the source. Calls come from the whole dose curve; as a rule, active = well fitted curve in the direction sought with a large enough effect; inconclusive = small, poorly fitted or top-dose-only effect, or another doubt; inactive = no such curve, though single readings can be large; an effect the other way counts as inactive or inconclusive.
Experiments:
MKL-2 = experiment: qHTS assay to identify novel small-molecules to repurpose for Merkel cell carcinoma treatment (AID 1296009); conditions: MCC and control cell lines, CellTiter-Glo viability, 72 h; series mostly up to 46 µM; note: nearly all actives have a fitted effect of over 60% in size
Method in brief: (§1)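 Cells were incubated with compound for 72 hr at 37 degree celsius before CellTiter-Glo addition. Luminescence was normalized with no-cell wells as full cytotoxicity and DMSO as baseline.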

NIH3T3 = experiment: as above; conditions: MCC and control cell lines, CellTiter-Glo viability, 72 h; at 44.8 µM (top of the series) unless noted
Method in brief: as §1

UISO = experiment: as above; conditions: MCC and control cell lines, CellTiter-Glo viability, 72 h; series mostly up to 46 µM
Method in brief: as §1

WaGa = experiment: as above; conditions: MCC and control cell lines, CellTiter-Glo viability, 72 h; series mostly up to 46 µM
Method in brief: as §1

C33A = experiment: Primary qHTS to identify gynecologic anti-cancer compounds using libraries of approved drugs and bioactive compounds (AID 1345084); conditions: Gynecologic cancer cell panel viability, ATPlite luminescence, 48 h; series mostly up to 57.5 µM; note: nearly all actives have a fitted effect of over 55% in size; note: potency is the fitted concentration of half-maximal effect
Method in brief: (§2)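 Cells, 1,000 per well, plated 16 h, then exposed 48 h at 37 C to compounds. Viability by ATPlite luminescence after 15 min at room temperature.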

CASKI = experiment: as above; conditions: Gynecologic cancer cell panel viability, ATPlite luminescence, 48 h; series mostly up to 57.5 µM
Method in brief: as §2

Es-2 = experiment: as above; conditions: Gynecologic cancer cell panel viability, ATPlite luminescence, 48 h; series mostly up to 57.5 µM
Method in brief: as §2

HeLa = experiment: as above; conditions: Gynecologic cancer cell panel viability, ATPlite luminescence, 48 h; series mostly up to 57.5 µM
Method in brief: as §2

Hek293T = experiment: as above; conditions: Gynecologic cancer cell panel viability, ATPlite luminescence, 48 h, control line for the selectivity index; series mostly up to 57.5 µM
Method in brief: as §2

JEG-3 = experiment: as above; conditions: Gynecologic cancer cell panel viability, ATPlite luminescence, 48 h; series mostly up to 57.5 µM
Method in brief: as §2

OV90 = experiment: as above; conditions: Gynecologic cancer cell panel viability, ATPlite luminescence, 48 h; series mostly up to 57.5 µM
Method in brief: as §2

PA-1 = experiment: as above; conditions: Gynecologic cancer cell panel viability, ATPlite luminescence, 48 h; series mostly up to 57.5 µM
Method in brief: as §2

SKOV3 = experiment: as above; conditions: Gynecologic cancer cell panel viability, ATPlite luminescence, 48 h; series mostly up to 57.5 µM
Method in brief: as §2

Tov-21-G = experiment: as above; conditions: Gynecologic cancer cell panel viability, ATPlite luminescence, 48 h; series mostly up to 57.5 µM
Method in brief: as §2

Tov112D = experiment: as above; conditions: Gynecologic cancer cell panel viability, ATPlite luminescence, 48 h; series mostly up to 57.5 µM
Method in brief: as §2

[1] = Drug repurposing screens with cells derived from glioblastoma tumor samples (AID 1345199); conditions: GBM patient neurospheres viability, ATP luminescence, 48 h; note: nearly all actives have a fitted effect of over 40% in size; note: potency is the fitted concentration of half-maximal effect
Method in brief: (§3)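 Four patient lines of CD133+ GBM neurospheres were screened at several concentrations; hits were retested in those lines plus three slower-growing GBM lines, using 48-hour treatment and ATP-based viability.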

astro = experiment: as above; conditions: viability, ATP luminescence, 48 h; series mostly up to 45.9 µM
Method in brief: as §3

CAOV3 = experiment: Primary qHTS to identify gynecologic anti-cancer compounds using libraries of approved drugs and bioactive compounds (AID 1345084); conditions: Gynecologic cancer cell panel viability, ATPlite luminescence, 48 h; series mostly up to 57.5 µM; note: nearly all actives have a fitted effect of over 55% in size; note: potency is the fitted concentration of half-maximal effect
Method in brief: as §2

[2] = at 45.9 µM (top of the series), tumour line B
[3] = at 45.9 µM (top of the series), tumour line D
[4] = at 46 µM (top of the series), tumour line A
[5] = at 46.1 µM (top of the series), tumour line C
% is set by controls: 0 for no effect and ±100 for the full control effect.

CN1CCC[C@@H]1Cc1c[nH]c2ccc(CCS(=O)(=O)c3ccccc3)cc12
inactive: Potency (MKL-2) | outcome (NIH3T3) | Potency (UISO) | Potency (WaGa) | Potency (C33A) | Potency (CASKI) | Potency (Es-2) | Potency (HeLa) | Potency (Hek293T) | Potency (JEG-3) | Potency (OV90) | Potency (PA-1) | Potency (SKOV3) | Potency (Tov-21-G) | Potency (Tov112D) | activity, negative = cell killing [1, 2] -21.2% | Potency (astro)
active: Potency ([1]; tumour line A) 14.1 µM

OCC(CO)N[C@H]1C[C@](O)(CO)[C@@H](O)[C@H](O)[C@H]1O
inactive: Potency (MKL-2) | Potency (UISO) | Potency (WaGa) | Potency (C33A) | Potency (CAOV3) | Potency (CASKI) | Potency (Es-2) | Potency (HeLa) | Potency (Hek293T) | Potency (JEG-3) | Potency (OV90) | Potency (PA-1) | Potency (SKOV3) | Potency (Tov-21-G) | Potency (Tov112D) | activity, negative = cell killing [1, 2] -9.88% | activity, negative = cell killing [1, 3] 10.9% | activity, negative = cell killing [1, 4] -13.3% | activity, negative = cell killing [1, 5] -4.04% | Potency (astro)

Cc1cc(O)cc2c1O[C@](C)(CCC[C@H](C)CCC[C@H](C)CCCC(C)C)CC2
inactive: Potency (MKL-2) | outcome (NIH3T3) | Potency (UISO) | Potency (WaGa) | Potency (C33A) | Potency (CASKI) | Potency (Es-2) | Potency (HeLa) | Potency (Hek293T) | Potency (JEG-3) | Potency (OV90) | Potency (PA-1) | Potency (SKOV3) | Potency (Tov-21-G) | Potency (Tov112D) | activity, negative = cell killing [1, 5] -14.5% | Potency (astro)
active: Potency ([1]; tumour line A) 5.01 µM | Potency ([1]; tumour line B) 17.8 µM | Potency ([1]; tumour line D) 35.5 µM

C[C@@H]1CC[C@@]2(OC1)O[C@H]1C[C@H]3[C@@H]4CC[C@H]5C[C@@H](O)CC[C@]5(C)[C@H]4CC(=O)[C@]3(C)[C@H]1[C@@H]2C
inactive: activity change, negative = cytotoxicity (MKL-2) 2.92% [at 4.84 µM] | outcome (NIH3T3) inactive [at 4.96 µM] | activity change, negative = cytotoxicity (WaGa) 17.9% [at 4.84 µM] | activity change, negative = cytotoxicity (C33A) -0.977% [at 6.55 µM] | activity change, negative = cytotoxicity (CAOV3) -7.17% [at 6.55 µM] | activity change, negative = cytotoxicity (CASKI) 7.56% [at 6.55 µM] | activity change, negative = cytotoxicity (Es-2) -0.456% [at 6.55 µM] | activity change, negative = cytotoxicity (HeLa) 1.36% [at 6.55 µM] | activity change, negative = cytotoxicity (Hek293T) 7.28% [at 6.55 µM] | activity change, negative = cytotoxicity (JEG-3) -0.879% [at 6.55 µM] | activity change, negative = cytotoxicity (OV90) 12.9% [at 6.55 µM] | activity change, negative = cytotoxicity (PA-1) 9.38% [at 6.55 µM] | activity change, negative = cytotoxicity (SKOV3) 8.75% [at 6.55 µM] | activity change, negative = cytotoxicity (Tov-21-G) 5.68% [at 6.55 µM] | activity change, negative = cytotoxicity (Tov112D) 10.1% [at 6.55 µM] | activity, negative = cell killing ([1]; at 20 µM (top of the series), tumour line C) -26.8% | activity, negative = cell killing ([1]; at 21.2 µM (top of the series), tumour line B) -15.7% | activity, negative = cell killing ([1]; at 21.2 µM (top of the series), tumour line D) -22.8% | Potency (astro)

CCOc1nc2cccc(C(=O)O)c2n1Cc1ccc(-c2ccccc2-c2nn[nH]n2)cc1
inactive: Potency (MKL-2) | outcome (NIH3T3) | Potency (UISO) | Potency (WaGa) | Potency (C33A) | Potency (CAOV3) | Potency (CASKI) | Potency (Es-2) | Potency (HeLa) | Potency (Hek293T) | Potency (JEG-3) | Potency (OV90) | Potency (PA-1) | Potency (SKOV3) | Potency (Tov-21-G) | Potency (Tov112D) | activity, negative = cell killing [1, 2] 5.1%
active: Potency (astro) 20 µM

Oc1cn2c(n1)Nc1ccc(Cl)c(Cl)c1C2
inactive: Potency (MKL-2) | outcome (NIH3T3) inactive [at 17.4 µM] | Potency (UISO) | Potency (WaGa) | Potency (C33A) | Potency (CAOV3) | Potency (CASKI) | Potency (Es-2) | Potency (JEG-3) | Potency (OV90) | Potency (SKOV3) | Potency (Tov-21-G) | Potency (Tov112D) | activity, negative = cell killing [1, 3] -7.52% | activity, negative = cell killing [1, 5] -8.47% and 1.08% | Potency (astro)
active: Potency (PA-1) 0.355 µM

C[C@@H]1CN(c2c(F)c(F)c3c(=O)c(C(=O)O)cn(C4CC4)c3c2F)C[C@H](C)N1
inactive: Potency (MKL-2) | Potency (UISO) | Potency (WaGa) | Potency (C33A) | Potency (CAOV3) | Potency (CASKI) | Potency (Es-2) | Potency (HeLa) | Potency (Hek293T) | Potency (JEG-3) | Potency (OV90) | Potency (PA-1) | Potency (SKOV3) | Potency (Tov-21-G) | Potency (Tov112D) | activity, negative = cell killing [1, 2] -1.06% | activity, negative = cell killing [1, 3] -13.8% | activity, negative = cell killing [1, 4] -28.8% | activity, negative = cell killing [1, 5] 26.5% | Potency (astro)

CC(C)(O)c1ccccc1CC[C@@H](SCC1(CC(=O)O)CC1)c1cccc(/C=C/c2ccc3ccc(Cl)cc3n2)c1
inactive: Potency (MKL-2) | outcome (NIH3T3) | Potency (UISO) | Potency (WaGa) | Potency (C33A) | Potency (CASKI) | Potency (Es-2) | Potency (HeLa) | Potency (Hek293T) | Potency (JEG-3) | Potency (OV90) | Potency (PA-1) | Potency (Tov-21-G) | Potency (Tov112D) | activity, negative = cell killing [1, 2] -2.34% | activity, negative = cell killing [1, 3] -14.4% | activity, negative = cell killing [1, 5] -19.5%
active: Potency (astro) 20 µM
inactive and 35.5 µM (active): Potency (SKOV3)

CC1(C)Oc2ccc(C#N)cc2[C@@H](N2CCCC2=O)[C@@H]1O
inactive: Potency (MKL-2) | Potency (UISO) | Potency (WaGa) | Potency (C33A) | Potency (CAOV3) | Potency (CASKI) | Potency (Es-2) | Potency (HeLa) | Potency (Hek293T) | Potency (JEG-3) | Potency (OV90) | Potency (PA-1) | Potency (SKOV3) | Potency (Tov-21-G) | Potency (Tov112D) | activity, negative = cell killing [1, 2] -7.82% and 2.52% | activity, negative = cell killing [1, 3] -4.19% and -0.466% | activity, negative = cell killing [1, 4] -32.5% and -12.3% | activity, negative = cell killing [1, 5] -7.78% and -4.72% | Potency (astro)

— PubChem BioAssay (NCATS)
